Consider nine compounds from PubChem BioAssay (EPA / NIEHS).

Several values for one entry are separate records, joined by “and”; a condition that tells them apart may be missing. Identical values can stand only once. Records with an inconclusive call do not appear. Some structures have more than one record in an assay (separate samples or runs), and their calls can disagree. Activity calls are given as the source filed them. Rule for the calls, unless noted: active = hit-call score of the fitted dose curve at least 0.9, where 1 is the maximum; inactive = score below 0.9.

Assay [1] can be described thus: ATG_TAL_CIS: Attagene CIS-FACTORIAL HepG2 Assay for human TAL Basal Promoter (AID 2282966).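 Note: background control endpoint measuring basal TAL promoter reporter mRNA not a specific factor.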 The following applies: HepG2 Attagene cis-factorial TAL promoter reporter; actives raise or lower the signal. An outline of the steps: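 HepG2 cells were transiently transfected with promoter-driven multiplexed reporter units and dosed for 24 h. Reporter mRNA was measured by RT-PCR with capillary electrophoresis fluorescence; bidirectional fits used DMSO as baseline, serving as a background control.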

A short description of assay [2]: ATG_TGFb_CIS: Attagene CIS-FACTORIAL HepG2 Assay for human Transforming Growth Factor (TGF) (AID 2282967). The following applies: HepG2 Attagene CIS TGFb reporter, mRNA transcription; actives raise or lower the signal. Put shortly: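 Cells were dosed for 24 hours, after which total RNA was reverse-transcribed and reporter sequences amplified, labeled and sized by capillary electrophoresis. Activity was fitted in both directions against DMSO.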

The nature of assay [3]: ATG_VDRE_CIS: Attagene CIS-FACTORIAL HepG2 Assay for human Vitamin D Receptor Element (VDRE) (AID 2282968). The following applies: HepG2 VDRE cis-reporter transcription, actives raise or lower the signal. An outline of the steps:
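Reporter mRNA induction, quantified by capillary electrophoresis of fluorescently labelled RT-PCR products, was read 24 h after dosing HepG2 cells carrying transiently transfected cis-regulated reporter units; gain or loss relative to DMSO.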

The target in assay [4] is Nuclear receptor subfamily 1 group I member 3 (Homo sapiens) (UniProt Q14994). As to the kind of experiment: ATG_CAR_TRANS: Attagene TRANS-FACTORIAL HepG2 Assay for human Constitutive Androstane Receptor (CAR) (AID 2282969; active = hit-call score of the fitted dose curve at least 0.9, where 1 is the maximum;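 note: activators raise reporter mRNA above DMSO so AC50 marks induction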). Particulars: HepG2 Attagene TRANS-FACTORIAL CAR reporter. Put shortly:
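Readout is reporter mRNA induction, quantified by fluorescent primer extension and capillary electrophoresis after RT-PCR. Cells were HepG2 transiently carrying chimeric NR-Gal4 constructs with GAL4-UAS reporters, treated for 24 h; activity scored upward from DMSO.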

In assay [5] the target is Estrogen receptor (Homo sapiens) (UniProt P03372). The experiment in a line: ATG_ERa_TRANS: Attagene TRANS-FACTORIAL HepG2 Assay for human Estrogen Receptor alpha (ERa) (AID 2282970; active = hit-call score of the fitted dose curve at least 0.9, where 1 is the maximum). Particulars: HepG2 Attagene TRANS ERa GAL4 reporter, mRNA. Put shortly: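 HepG2 cells transiently transfected with multiplexed GAL4-UAS reporter units; ERa activity read via exogenous chimeric NR-Gal4 protein. After 24 hour compound exposure, reporter mRNA measured by RT-PCR with 6-FAM labelling and capillary electrophoresis; gain-of-signal fitted relative to DMSO.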

For assay [6], the target named is X-box-binding protein 1 (Homo sapiens) (UniProt P17861). The experiment in a line: ATG_Xbp1_CIS: Attagene CIS-FACTORIAL HepG2 Assay for human X-box Binding Protein 1 (XBP1) (AID 2282972). The following applies: HepG2 XBP1 cis-element reporter, Attagene multiplex; actives raise or lower the signal. An outline of the steps: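 After a 24-hour chemical exposure of HepG2 cells carrying cis-regulated reporters, reporter mRNA levels are assessed. Quantification uses RT-PCR, 6-FAM labelling and capillary electrophoresis. Gain- or loss-of-signal is fitted against DMSO.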

Assay [7] can be described thus: ATG_M_19_TRANS: Attagene TRANS-FACTORIAL HepG2 Assay for M19 Transcription Factor (Internal Marker) (AID 2282974; active = hit-call score of the fitted dose curve at least 0.9, where 1 is the maximum). Particulars: HepG2 Attagene TRANS-FACTORIAL M19 internal marker reporter. An outline of the steps:
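Background-control readout: after 24 h chemical exposure of transfected HepG2 carrying GAL4-driven reporter units, RNA was reverse-transcribed, amplified, fluorescently labeled and sized by capillary electrophoresis; gain-of-signal fit against DMSO.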

Assay [8] has as its target Glucocorticoid receptor (Homo sapiens) (UniProt P04150). The experiment in a line: ATG_GR_TRANS: Attagene TRANS-FACTORIAL HepG2 Assay for human Glucocorticoid Receptor (GR) (AID 2282978; active = hit-call score of the fitted dose curve at least 0.9, where 1 is the maximum;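 note: activators score as hits since higher reporter transcript over DMSO is fitted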). Particulars: HepG2 Attagene TRANS GR reporter, mRNA transcription. Put shortly:
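Readout is reporter transcript from a chimeric GR-Gal4 acting on GAL4-UAS in transfected human HepG2 liver cells after 24 h exposure, quantified by RT-PCR and capillary electrophoresis. Activation fitted upward against DMSO.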

Assay [9] has as its target Bile acid receptor (Homo sapiens) (UniProt Q96RI1). As to the kind of experiment: ATG_FXR_TRANS: Attagene TRANS-FACTORIAL HepG2 Assay for Farnesoid X Receptor (FXR) (AID 2282979; active = hit-call score of the fitted dose curve at least 0.9, where 1 is the maximum;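 note: hits raise reporter mRNA above DMSO so AC50 marks FXR activation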). The following applies: HepG2 Attagene TRANS FXR-GAL4 reporter transcription. An outline of the steps: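 HepG2 cells transiently transfected with reporter constructs in which a chimeric FXR-GAL4 protein drives a GAL4-UAS reporter; 24 h compound exposure. Reporter mRNA measured by RT-PCR, FAM labelling, HpaI digestion and capillary electrophoresis; gain-of-signal versus DMSO.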

Assay [10] can be described thus: ATG_M_06_TRANS: Attagene TRANS-FACTORIAL HepG2 Assay for M06 Transcription Factor (Internal Marker) (AID 2282983; active = hit-call score of the fitted dose curve at least 0.9, where 1 is the maximum;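 note: reporter transcript level by RT-PCR then capillary electrophoresis fluorescence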). The following applies: HepG2 Attagene TRANS M06 internal marker reporter. An outline of the steps:
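HepG2 cells transiently transfected with multiplexed GAL4-UAS reporter transcription units; after 24 h compound exposure, reporter mRNA measured by RT-PCR, FAM-labelled primer extension, HpaI digestion and capillary electrophoresis. Gain-of-signal fitted versus DMSO baseline; background control readout.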

Assay [11] concerns the target Nuclear receptor subfamily 4 group A member 2 (Homo sapiens) (UniProt P43354). As to the kind of experiment: ATG_NURR1_TRANS: Attagene TRANS-FACTORIAL HepG2 Assay for human Nuclear Receptor Related Protein 1 (NURR1) (AID 2282985; active = hit-call score of the fitted dose curve at least 0.9, where 1 is the maximum). Particulars: HepG2 Attagene TRANS reporter, mRNA readout. An outline of the steps: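 Transient transfection of HepG2, human liver cells, with multiple GAL4-UAS reporter transcription units. Cells dosed 24 h, RNA isolated, reverse-transcribed, PCR-amplified, FAM-labelled, HpaI-digested, sized by capillary electrophoresis. DMSO served as negative control.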

The target of assay [12] is Transcriptional activator Myb (Homo sapiens) (UniProt P10242). As to the kind of experiment: ATG_Myb_CIS: Attagene CIS-FACTORIAL HepG2 Assay for human Myeloblastosis (Myb) Proto-Oncogene Transcription Factor (AID 2282986). Particulars: HepG2 Attagene CIS-FACTORIAL Myb reporter transcription; actives raise or lower the signal. Put shortly: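 Reporter mRNA is quantified by RT-PCR and capillary electrophoresis 24 h after dosing HepG2 cells transfected with cis-regulated reporter units, which track endogenous transcription factor activity. Gain and loss of signal are fitted versus DMSO baseline.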

Assay [13] concerns the target Nuclear respiratory factor 1 (Homo sapiens) (UniProt Q16656). The experiment in a line: ATG_NRF1_CIS: Attagene CIS-FACTORIAL HepG2 Assay for human Nuclear Respiratory Factor 1 (NRF1) Orphan Gene (AID 2282987). Particulars: HepG2 NRF1 cis-element reporter, Attagene multiplex; actives raise or lower the signal. Put shortly:
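Endogenous NRF1-driven reporter transcription in transfected HepG2 cells after 24 h treatment. Readout: RT-PCR products, 6-FAM labelled and resolved by capillary electrophoresis; changes fitted both directions relative to DMSO.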

Assay [14] in a line: ATG_GAL4_TRANS: Attagene TRANS-FACTORIAL HepG2 Assay for GAL4 (Internal Marker) (AID 2282976; active = hit-call score of the fitted dose curve at least 0.9, where 1 is the maximum). Particulars: HepG2 Attagene TRANS GAL4 internal marker reporter. An outline of the steps: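 HepG2 cells transiently transfected with multiplexed GAL4-UAS reporter constructs were dosed for 24 h. Reporter mRNA was measured by RT-PCR, 6-FAM primer extension, HpaI digestion and capillary electrophoresis, and gain of signal was fitted relative to DMSO.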

Assay [15] has as its target Estrogen-related receptor gamma (Homo sapiens) (UniProt P62508). The experiment in a line: ATG_ERRg_TRANS: Attagene TRANS-FACTORIAL HepG2 Assay for human Estrogen-Related Receptor gamma (ERRg) (AID 2282977; active = hit-call score of the fitted dose curve at least 0.9, where 1 is the maximum;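 note: hits increase reporter signal over DMSO so potencies reflect activators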). Particulars: HepG2 Attagene TRANS reporter, ERRg transactivation. An outline of the steps: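 Transfect HepG2 with multiple GAL4-UAS reporter transcription units; dose chemicals 24 h; isolate RNA, reverse-transcribe with oligo(dT), PCR-amplify, label with 6-FAM, digest with HpaI; size fragments by capillary electrophoresis. DMSO serves as negative control.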

Assay [16] has as its target Oxysterols receptor LXR-alpha (Homo sapiens) (UniProt Q13133). As to the kind of experiment: ATG_LXRa_TRANS: Attagene TRANS-FACTORIAL HepG2 Assay for human Liver X Receptor alpha (LXRa) (AID 2282980; active = hit-call score of the fitted dose curve at least 0.9, where 1 is the maximum). Particulars: HepG2 Attagene TRANS reporter, LXRa transactivation. Put shortly: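 HepG2 cells were transiently transfected with multiplexed reporter units driven by chimeric LXRa–GAL4 fusion proteins, then dosed for 24 h. Reporter mRNA was quantified by RT-PCR, fluorescent labelling and capillary electrophoresis; gain of signal fitted against DMSO baseline.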

The nature of assay [17]: ATG_M_32_TRANS: Attagene TRANS-FACTORIAL HepG2 Assay for M32 Transcription Factor (Internal Marker) (AID 2282984; active = hit-call score of the fitted dose curve at least 0.9, where 1 is the maximum). The following applies: HepG2 Attagene TRANS M32 internal marker reporter. An outline of the steps: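 Measures reporter mRNA induction in human HepG2 liver cells after 24 h chemical treatment. Transcripts from transiently transfected GAL4-UAS reporter units are amplified, fluorescently labelled and sized by capillary electrophoresis; gain of signal relative to DMSO.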

Assay [18] concerns the target Hepatocyte nuclear factor 4-alpha (Homo sapiens) (UniProt P41235). As to the kind of experiment: ATG_HNF4a_TRANS: Attagene TRANS-FACTORIAL HepG2 Assay for human Hepatocyte Nuclear Factor 4 alpha (HNF4a) (AID 2282982; active = hit-call score of the fitted dose curve at least 0.9, where 1 is the maximum). The following applies: HepG2 HNF4a transactivation reporter, mRNA readout. An outline of the steps:
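Readout is fluorescent reporter-transcript fragments resolved by capillary electrophoresis after RT-PCR from HepG2 cells dosed for 24 h. Cells carried transfected GAL4-UAS reporter constructs measuring exogenous NR-GAL4 chimera activity; DMSO served as baseline.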

X-box-binding protein 1 (Homo sapiens), sequence (P17861 whole entry, looked up): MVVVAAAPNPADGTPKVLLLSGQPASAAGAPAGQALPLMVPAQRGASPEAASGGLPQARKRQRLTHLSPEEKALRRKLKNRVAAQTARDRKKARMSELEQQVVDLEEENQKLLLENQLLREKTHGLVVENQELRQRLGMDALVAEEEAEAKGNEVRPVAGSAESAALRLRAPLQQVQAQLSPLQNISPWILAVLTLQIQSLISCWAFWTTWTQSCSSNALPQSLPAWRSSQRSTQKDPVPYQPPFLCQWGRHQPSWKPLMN
Nuclear receptor subfamily 4 group A member 2 (Homo sapiens), sequence (P43354 whole entry, looked up, the tested form may be a part): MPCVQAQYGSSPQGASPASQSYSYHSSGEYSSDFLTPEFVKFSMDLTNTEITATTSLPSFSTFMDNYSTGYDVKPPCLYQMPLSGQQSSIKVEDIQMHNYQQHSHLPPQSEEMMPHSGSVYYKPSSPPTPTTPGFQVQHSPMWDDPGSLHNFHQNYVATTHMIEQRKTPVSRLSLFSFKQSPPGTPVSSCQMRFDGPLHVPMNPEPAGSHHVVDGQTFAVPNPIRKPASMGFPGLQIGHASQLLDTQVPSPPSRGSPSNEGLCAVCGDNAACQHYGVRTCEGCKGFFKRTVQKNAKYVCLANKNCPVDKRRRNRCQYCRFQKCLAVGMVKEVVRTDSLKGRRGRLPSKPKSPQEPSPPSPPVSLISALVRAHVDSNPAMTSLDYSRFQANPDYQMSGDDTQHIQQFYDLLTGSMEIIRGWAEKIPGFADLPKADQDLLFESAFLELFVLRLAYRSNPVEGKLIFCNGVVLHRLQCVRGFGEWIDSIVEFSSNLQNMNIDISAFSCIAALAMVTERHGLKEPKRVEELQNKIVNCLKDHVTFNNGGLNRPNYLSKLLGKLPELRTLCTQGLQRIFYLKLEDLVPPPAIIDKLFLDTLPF
Bile acid receptor (Homo sapiens), sequence (Q96RI1 whole entry, looked up, the tested form may be a part): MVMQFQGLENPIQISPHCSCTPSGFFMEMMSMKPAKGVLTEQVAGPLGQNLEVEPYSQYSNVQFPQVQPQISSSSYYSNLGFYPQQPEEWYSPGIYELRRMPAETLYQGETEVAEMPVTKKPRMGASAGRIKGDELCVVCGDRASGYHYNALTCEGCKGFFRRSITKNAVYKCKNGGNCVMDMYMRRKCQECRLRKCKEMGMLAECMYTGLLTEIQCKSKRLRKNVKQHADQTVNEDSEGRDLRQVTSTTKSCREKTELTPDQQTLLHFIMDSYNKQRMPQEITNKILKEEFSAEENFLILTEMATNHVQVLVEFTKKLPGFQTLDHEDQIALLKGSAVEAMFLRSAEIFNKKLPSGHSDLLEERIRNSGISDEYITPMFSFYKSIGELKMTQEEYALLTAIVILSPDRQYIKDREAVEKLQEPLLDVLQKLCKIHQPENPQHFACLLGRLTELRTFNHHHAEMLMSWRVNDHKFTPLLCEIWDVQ
Nuclear receptor subfamily 1 group I member 3 (Homo sapiens), sequence (Q14994 whole entry, looked up, the tested form may be a part): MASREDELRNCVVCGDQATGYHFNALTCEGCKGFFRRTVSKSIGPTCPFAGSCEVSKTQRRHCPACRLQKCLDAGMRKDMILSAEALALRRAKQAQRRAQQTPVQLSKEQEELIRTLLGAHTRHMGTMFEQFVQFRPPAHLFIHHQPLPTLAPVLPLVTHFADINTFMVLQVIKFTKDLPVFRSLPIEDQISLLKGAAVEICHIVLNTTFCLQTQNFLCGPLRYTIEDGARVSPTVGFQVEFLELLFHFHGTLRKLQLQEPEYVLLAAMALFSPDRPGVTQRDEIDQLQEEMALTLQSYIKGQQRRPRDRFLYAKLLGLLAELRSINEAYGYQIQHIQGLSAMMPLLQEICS
Estrogen-related receptor gamma (Homo sapiens), sequence (P62508 whole entry, looked up, the tested form may be a part): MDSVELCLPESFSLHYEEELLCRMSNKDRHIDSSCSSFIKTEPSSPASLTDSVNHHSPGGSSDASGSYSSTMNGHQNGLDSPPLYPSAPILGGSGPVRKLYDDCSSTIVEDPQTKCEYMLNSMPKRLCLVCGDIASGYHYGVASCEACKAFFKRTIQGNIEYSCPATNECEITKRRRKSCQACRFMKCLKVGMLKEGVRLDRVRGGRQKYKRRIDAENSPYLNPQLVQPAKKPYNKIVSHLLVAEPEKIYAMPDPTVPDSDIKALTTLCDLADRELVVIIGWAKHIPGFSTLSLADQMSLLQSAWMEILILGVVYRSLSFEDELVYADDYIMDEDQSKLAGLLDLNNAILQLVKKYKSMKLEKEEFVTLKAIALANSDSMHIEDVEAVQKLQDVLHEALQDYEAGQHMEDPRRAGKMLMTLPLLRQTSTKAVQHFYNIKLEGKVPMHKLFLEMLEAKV
Transcriptional activator Myb (Homo sapiens), sequence (P10242 whole entry, looked up): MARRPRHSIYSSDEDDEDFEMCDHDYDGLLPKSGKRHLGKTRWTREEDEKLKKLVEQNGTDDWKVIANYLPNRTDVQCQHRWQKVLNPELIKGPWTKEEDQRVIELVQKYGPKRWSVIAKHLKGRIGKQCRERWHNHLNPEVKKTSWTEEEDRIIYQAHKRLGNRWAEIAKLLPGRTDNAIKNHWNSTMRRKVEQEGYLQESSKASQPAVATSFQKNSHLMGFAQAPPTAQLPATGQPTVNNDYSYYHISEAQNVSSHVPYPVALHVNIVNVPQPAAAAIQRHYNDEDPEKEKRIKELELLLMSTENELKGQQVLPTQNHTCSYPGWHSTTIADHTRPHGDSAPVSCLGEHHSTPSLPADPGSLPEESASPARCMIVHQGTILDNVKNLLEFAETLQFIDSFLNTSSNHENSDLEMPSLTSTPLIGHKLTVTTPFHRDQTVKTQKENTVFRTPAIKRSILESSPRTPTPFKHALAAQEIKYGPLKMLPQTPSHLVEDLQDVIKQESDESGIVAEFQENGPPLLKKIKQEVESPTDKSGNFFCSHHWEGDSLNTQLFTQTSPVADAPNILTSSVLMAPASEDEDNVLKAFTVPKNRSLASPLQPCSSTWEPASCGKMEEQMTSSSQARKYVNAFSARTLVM
Estrogen receptor (Homo sapiens), sequence (P03372 whole entry, looked up, the tested form may be a part): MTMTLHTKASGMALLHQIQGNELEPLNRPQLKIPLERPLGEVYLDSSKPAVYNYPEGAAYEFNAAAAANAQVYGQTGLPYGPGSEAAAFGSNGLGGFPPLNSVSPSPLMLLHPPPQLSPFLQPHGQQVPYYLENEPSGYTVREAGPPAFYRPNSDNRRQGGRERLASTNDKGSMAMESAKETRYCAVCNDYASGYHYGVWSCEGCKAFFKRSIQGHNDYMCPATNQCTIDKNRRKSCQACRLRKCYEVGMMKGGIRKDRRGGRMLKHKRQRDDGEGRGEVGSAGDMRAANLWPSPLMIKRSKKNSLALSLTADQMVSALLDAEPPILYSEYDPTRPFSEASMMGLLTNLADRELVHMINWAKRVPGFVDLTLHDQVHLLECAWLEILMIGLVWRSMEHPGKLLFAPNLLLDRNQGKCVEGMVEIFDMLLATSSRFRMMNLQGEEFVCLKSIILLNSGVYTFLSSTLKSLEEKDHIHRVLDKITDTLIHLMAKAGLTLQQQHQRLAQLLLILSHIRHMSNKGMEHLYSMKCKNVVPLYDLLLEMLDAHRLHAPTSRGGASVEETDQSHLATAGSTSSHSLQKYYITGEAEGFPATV
Nuclear respiratory factor 1 (Homo sapiens), sequence (Q16656 whole entry, looked up): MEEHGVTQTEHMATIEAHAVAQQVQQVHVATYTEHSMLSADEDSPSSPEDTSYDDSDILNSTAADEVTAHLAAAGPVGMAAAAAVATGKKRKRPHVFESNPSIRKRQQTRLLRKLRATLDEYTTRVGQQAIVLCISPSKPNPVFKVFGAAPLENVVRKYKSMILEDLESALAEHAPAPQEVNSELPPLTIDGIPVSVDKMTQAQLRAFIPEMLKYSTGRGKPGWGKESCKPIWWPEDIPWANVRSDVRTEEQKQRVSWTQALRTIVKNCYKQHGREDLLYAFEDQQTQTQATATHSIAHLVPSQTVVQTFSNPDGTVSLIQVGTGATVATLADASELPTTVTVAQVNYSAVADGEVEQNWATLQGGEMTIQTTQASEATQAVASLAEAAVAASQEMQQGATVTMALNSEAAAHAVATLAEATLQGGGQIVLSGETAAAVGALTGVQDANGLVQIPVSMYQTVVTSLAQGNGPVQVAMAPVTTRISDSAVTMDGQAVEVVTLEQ
Oxysterols receptor LXR-alpha (Homo sapiens), sequence (Q13133 whole entry, looked up, the tested form may be a part): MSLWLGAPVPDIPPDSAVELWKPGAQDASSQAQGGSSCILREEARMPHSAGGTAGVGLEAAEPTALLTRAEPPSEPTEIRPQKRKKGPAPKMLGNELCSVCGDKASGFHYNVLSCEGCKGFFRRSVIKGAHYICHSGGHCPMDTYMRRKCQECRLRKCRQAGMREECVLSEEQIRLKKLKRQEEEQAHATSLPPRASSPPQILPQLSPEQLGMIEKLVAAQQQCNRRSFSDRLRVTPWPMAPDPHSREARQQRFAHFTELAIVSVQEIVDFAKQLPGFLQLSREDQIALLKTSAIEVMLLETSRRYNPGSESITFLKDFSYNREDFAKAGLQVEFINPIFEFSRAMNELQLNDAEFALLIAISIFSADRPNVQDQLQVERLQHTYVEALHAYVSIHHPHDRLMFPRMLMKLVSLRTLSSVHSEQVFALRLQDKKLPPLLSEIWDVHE
Hepatocyte nuclear factor 4-alpha (Homo sapiens), sequence (P41235 whole entry, looked up, the tested form may be a part): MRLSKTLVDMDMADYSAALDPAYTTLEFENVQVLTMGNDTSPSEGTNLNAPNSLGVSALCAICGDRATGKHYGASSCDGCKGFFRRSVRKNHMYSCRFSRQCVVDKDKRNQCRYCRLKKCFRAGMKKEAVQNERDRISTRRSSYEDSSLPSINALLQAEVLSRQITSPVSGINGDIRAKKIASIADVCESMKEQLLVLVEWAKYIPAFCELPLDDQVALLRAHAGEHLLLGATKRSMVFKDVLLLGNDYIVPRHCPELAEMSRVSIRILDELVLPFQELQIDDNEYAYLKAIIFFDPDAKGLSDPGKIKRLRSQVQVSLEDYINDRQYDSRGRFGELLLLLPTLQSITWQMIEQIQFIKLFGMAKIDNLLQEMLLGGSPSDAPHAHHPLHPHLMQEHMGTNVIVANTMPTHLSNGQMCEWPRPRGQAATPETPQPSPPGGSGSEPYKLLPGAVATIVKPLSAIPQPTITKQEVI

Consider `O=C(O)Cn1c(=O)n(Cc2ccc(Br)cc2F)c(=O)c2ccc(Cl)cc21`, for which the outcome in [1], in assay [2], in assay [4], in assay [5], in [6] and in assay [7] was inactive. Moreover, the compound was classed as inactive in assay [8], in assay [9], in assay [10], in [11], in [12] and in assay [13]. For the same compound, in [3], the AC50 is 27 µM (active).
`Cc1cc(F)ccc1-c1cc(N2CC[C@@H](O)[C@H]2CO)ncc1N(C)C(=O)C(C)(C)c1cc(C(F)(F)F)cc(C(F)(F)F)c1`: the outcome in assay [1], in [2], in [3], in assay [5], in [6] and in [7] was inactive. Besides, the compound was called inactive in assay [8], in assay [9], in assay [11], in [12] and in assay [13].
Consider `Cc1c2ccccc2c(C)c2c1ccc1ccccc12`, for which the outcome in assay [1], in assay [3], in [6], in assay [14], in assay [15] and in [8] was inactive. Besides, the outcome in assay [9], in assay [16], in [10], in [17], in assay [12] and in assay [13] was inactive. In addition, the results for the AC50 in [2], in assay [4] and in assay [5] were 54.4 µM (active), 44.7 µM (active) and 11.4 µM (active), respectively.
Regarding `O=C=NCCCCCCN=C=O`, the result in assay [1], in assay [2], in assay [3], in assay [5], in assay [6] and in assay [7] was inactive. For the same compound, the call in assay [14], in assay [9], in [16], in [10], in assay [17] and in [12] was inactive. The result in assay [13] was inactive.
Turning to `CN(C[C@@H](CC[N+]12CCC(C3CCCCC3)(CC1)CC2)c1ccc(Cl)c(Cl)c1)C(=O)c1cc(C(F)(F)F)cc(C(F)(F)F)c1`, the call in assay [1], in assay [2], in assay [3], in [4], in [5] and in [6] was inactive. Besides, the outcome in assay [15], in assay [8], in assay [10], in [12] and in assay [13] was inactive. The half-maximal activity concentration (AC50) in assay [17] was 18.4 µM (active).
For `Clc1cc(Cl)c2c(c1)N=C1CCCCCN1C2`, the outcome in assay [1], in [2], in assay [3], in assay [4], in [5] and in assay [6] was inactive. Further, the compound was called inactive in assay [15], in assay [8], in assay [10], in assay [12] and in assay [13].
As to `CC/C(=C(/CC)c1ccc(O)cc1)c1ccc(O)cc1`, the result in assay [1], in assay [2], in assay [3], in assay [6], in assay [14] and in assay [8] was inactive. Moreover, the compound was classed as inactive in [9], in assay [16], in assay [18], in assay [10], in [17] and in assay [11]. In addition, the result in [12] and in assay [13] was inactive. In addition, the half-maximal activity concentration (AC50) in [3] is 8.27 µM (active) and 6.68 µM (active) and 8.92 µM (active); in [6], 14.4 µM (active) [middle of 4 runs].
For the compound `NC(=O)c1nc(-c2cccc(-c3cc(F)ccc3OCC(F)(F)C(F)(F)F)c2)n[nH]1`, the compound was classed as inactive in assay [1], in [2], in assay [7], in [14], in assay [15] and in assay [8]. For the same compound, the outcome in [9], in assay [17], in [12] and in assay [13] was inactive. Further, the values for the half-maximal activity concentration (AC50) in assay [3], in assay [6] and in assay [11] were 13.7 µM (active), 44.6 µM (active) and 50.1 µM (active), respectively.
As to `CN(C)c1ccc(C(=C2C=CC(=[N+](C)C)C=C2)c2ccc(N(C)C)cc2)cc1`, the call in assay [1], in assay [2], in [3], in [7], in assay [17] and in assay [12] was inactive. The call in assay [13] was inactive. Moreover, the AC50 in assay [6] was 2.28 µM (active).

As a reminder, the AC50 is the midpoint of the concentration-response curve, whichever way the signal moves.
